This is a sample that favours compounds with a hit; in the whole collection about 21% have one here.
HCMV antiviral: inhibitors of human cytomegalovirus | HFF cells, HCMV-luciferase reporter, 72 h; active compounds read low | activity change, negative = inhibition, % at 57.5 µM | actives 4.5% (n = 410,000) | AID 1259415; in the data active = activity change below about -60%; inconclusive = no clear call, values can overlap the other calls; inactive = above about -39%; note: % is set by controls: 0 for no effect and ±100 for the full control effect
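Two-dose cell screen: HFF monolayers treated with compounds and infected with luciferase-expressing HCMV at 1 PFU/cell, 72 h at 37C, then lysed for luciferase measurement.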
Pf growth 96h: P. falciparum growth inhibition at 96 hour, primary screen for plastid delayed-death inhibitors; actives 6.9% (n = 320,000); P. falciparum luciferase reporter growth, 96 h; Potency, µM (highest dose often 28.7 µM), for inactives: at the highest dose activity change, negative = inhibition, usual class: inhibitors; note: potency is the fitted concentration of half-maximal effect; % is set by controls: 0 for no effect and ±100 for the full control effect
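Luminescence readout: decreased luciferase signal marks inhibited growth of reporter-expressing P. falciparum in infected red cells (2% hematocrit, 0.05% parasitemia final), exposed to compound two generations (96 h, 37 C, 5% CO2).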
Shiga inhibitor: Shiga toxin inhibition | inhibition, % at 38.7 µM | AID 2315 | actives 9.2% (n = 290,000) | Vero cells, Shiga toxin protein synthesis inhibition reporter; in the data active = inhibition mostly above about 28%, no sharp cut-off; inactive = mostly below about 43%; note: 0% is about no effect
Cycloheximide cs: counter-screen hit for Shiga toxin inhibitors, cycloheximide. cell reporter, cycloheximide protein synthesis inhibition counterscreen. max response, %. actives 12% (n = 300,000). AID 2314; in the data active = max response mostly above about 13%, no sharp cut-off; inactive = mostly below about 14%; note: read at 38.3 µM for the half of the compounds with a filed dose; 0% is about no effect
HCV inhibitor: inhibitors of hepatitis C virus infection. Huh7.5.1 HCVcc-Cre infection, luciferase reporter, 44 h. Potency, µM (top dose mostly 41.8 µM), for inactives: at the top dose activity change, negative = inhibition, most hits filed as inhibitors. actives 3.4% (n = 340,000). AID 651820; note: potency is the fitted concentration of half-maximal effect; % is set by controls: 0 for no effect and ±100 for the full control effect
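After 44 h co-culture of compound, cells and HCVcc-Cre (~0.5 moi), substrate is added for 15 min at room temperature and luciferase measured over 15 sec. Cells were seeded at 1,000/well and pre-cultured 4 h.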
Pf growth 48h: inhibits P. falciparum growth in the first generation, 48 h. P. falciparum luciferase growth in erythrocytes, 48 h. Potency, µM (series often up to 28.7 µM), without a hit: top-dose activity change, negative = inhibition, hits mostly inhibitors. actives 5.9% (n = 310,000). AID 504832; note: potency is the fitted concentration of half-maximal effect; % is set by controls: 0 for no effect and ±100 for the full control effect
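In quantitative HTS format, infected erythrocytes bearing luciferase-reporter parasites were treated for a single generation at 37 C. Luminescence after adding detection reagent served as the growth measure.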
Active calls of the source: *; u = inconclusive; x = no result shown; [ ] = dose if it differs, or a comment. Unless noted, calls come from the whole dose curve; as a rule, active = well fitted inhibition curve with a large enough effect; inconclusive = small, poorly fitted or top-dose-only effect, or another doubt; inactive = no such curve, though single readings can be large or run the other way.

SMILES	HCMV antiviral	Pf growth 96h	Shiga inhibitor	Cycloheximide cs	HCV inhibitor	Pf growth 48h
N=C(N)SCc1ccccn1	u	0.0%	3.5	7.3	u	u
COc1ccc(SC[C@H](Cc2ccccc2)N2CC[C@@H](O)CCC2=O)cc1	-2.1	-6.5%	x	x	20.2%	0.5%
Cc1ccc(C2(C)NC(=O)N(CC(=O)Nc3nc(-c4ccccn4)cs3)C2=O)cc1 (configuration not stated)	-36.5	3.29µM*	x	x	6.31µM*	2.33µM*
CC[C@]12c3[nH]c4ccccc4c3CCN1C(=O)C(CC(=O)NCc1ccc(OC)c(OC)c1)C[C@@H]2C(=O)N1CCN(C(=O)C2CC2)CC1 (some centres not stated)	-13.4	x	x	x	-0.5%	x
S=C(c1ccc2c(c1)OCO2)N1CCCCCC1	10.8	11.7µM*	-12.0	-3.6	-27.4%	x
Cc1cc(=O)[nH]c(N/N=C/c2cccc(Br)c2)n1	43.3	-18.5%	x	15.3*	-0.9%	u
CCOC(=O)c1c(-c2ccccc2)csc1NC(=O)c1cc(-c2ccc(Cl)cc2)on1	-1.7	x	x	x	x	x
CN(Cc1ccco1)C(=O)c1cc2c(s1)-c1ccc(Cl)cc1S(=O)(=O)C2	-17.1	-20.9%	3.7	16.9	-14.8%	8.2%
O=C(O)CSCC(=O)NCc1c(Cl)cccc1Oc1ccccc1	23.2	21.3%	-11.5	-3.2	14.4%	6.0%
Cc1cc(C(=O)N2CCC2(C)C(=O)Nc2cccc3ccccc23)nn1C (configuration not stated)	-6.5	x	x	x	x	x
CC(C)Cn1c(N)c(C(=O)COC(=O)c2cnc(Cl)c(Cl)c2)c(=O)n(C)c1=O	13.2	20.2%	-11.3	-0.4	15.8µM*	3.9%
CC(=O)Nc1ccc(S(=O)(=O)NCCc2cc3ccc(C)c(C)c3[nH]c2=O)cc1	-36.8	u	27.8	-2.2	x	u
COc1ccc(NC(=O)c2cc(C)on2)cc1	-18.6	u	89.1*	56.2*	u	385.3%
CCC(=O)N(c1nnc(SCC(=O)NN2C(=O)NC3(CCC(C)CC3)C2=O)s1)C1CC1 (configuration not stated)	-28.2	11.6%	x	x	6.2%	6.1%
O=C(CSc1nnc(CNC(=O)c2ccccc2)o1)Nc1nccs1	-7.5	-0.8%	-4.7	0.6	4.5%	91.9%
O=S(=O)(c1cccs1)N1CCN(c2ccccc2)CC1	-17.3	1.8%	-3.6	0.5	15.2%	21.2%
O=C(Oc1ccc2ccccc2c1)c1cncc(Br)c1	56.8	53.5%	-13.0	2.2	5.6%	x
CCc1c(C)sc(NC(=O)c2cccs2)c1C#N	147.3	213.2%	77.0*	53.3*	u	170.5%
COc1ccc(NC(=O)c2c(C)nn(-c3ccccc3)c2Cl)cc1	38.3	198.8%	x	15.7*	-18.9%	u
CCCCCCC(=O)O[C@H]1CC[C@H]2[C@@H]3CCC4CC(=O)C=C(C)[C@]4(C)[C@H]3CC[C@]12C (some centres not stated)	x	6.75µM*	x	x	x	4.78µM*
Cc1n[nH]c(=O)n(N=Cc2cccs2)c1=O	-0.5	x	x	x	x	x
CCN(CC)S(=O)(=O)c1ccc(N2CCOCC2)c(NC(=O)c2cnccn2)c1	u	11.7µM*	10.8	-0.5	-28.0%	8.28µM*
N[C@@H](CCCCNC(=O)CCCC[C@@H]1SC[C@H]2NC(=O)N[C@H]12)C(=O)O	x	x	18.4	11.1	x	x
Cc1cc(C)cc(NC(=O)C2CCCN(c3nc(C)cc(C)n3)C2)c1 (configuration not stated)	34.1	x	-12.4	4.2	x	x
CCCc1cc(=O)n2[nH]c(NCc3c(Cl)cccc3Cl)nc2n1	-23.0	x	-13.7	-1.1	11.8%	-12.3%
SMILES	HCMV antiviral	Pf growth 96h	Shiga inhibitor	Cycloheximide cs	HCV inhibitor	Pf growth 48h
COc1ccc(CCNC(=O)CS(=O)(=O)c2cn(CC(=O)N(C(C)C)C(C)C)c3ccccc23)cc1OC	-8.2	10.4µM*	-5.3	2.4	x	u
CN(C(=O)c1cc2c(s1)-c1ccccc1S(=O)(=O)C2)c1ccccc1	-0.1	u	41.9	8.8	-5.6%	9.28µM*
CN1CCC(=O)N(C(CSc2ccc(Br)cc2)c2ccccc2)CC1 (configuration not stated)	x	x	82.9*	33.1*	x	x
Cc1cccnc1NC(=O)COc1ccc2c(c1)CCC2	-3.1	102.5%	x	x	u	128.8%
COc1ccc(CCNC(=O)COC(=O)CCC(=O)c2ccc(F)cc2)cc1	29.2	11.4%	-9.9	0.5	8.6%	1.3%
CC(C)N1CCC(=NNc2ccc(S(=O)(=O)N3CCOCC3)cc2[N+](=O)[O-])CC1	u	98.7%	10.0	2.3	3.1%	-17.3%
CN(C(=O)CSc1nnc(-c2cccs2)n1C1CC1)C1CCS(=O)(=O)C1 (configuration not stated)	8.1	49.5%	x	x	1.3%	30.6%
Cc1c(C(=O)NC2CCN(Cc3ccccc3)C2)oc2ccc(Br)cc12 (configuration not stated)	-17.9	24.5%	77.8*	14.0*	u	-3.0%
COc1ccc2oc(=O)c(-c3nc(C)cs3)cc2c1	64.3	21.6%	44.6*	31.8*	-8.7%	183.9%
CCC(C)n1cnc2c(c1=O)c1nc3ccccc3nc1n2Cc1ccc2c(c1)OCO2 (configuration not stated)	x	u	12.1	1.6	x	3.7µM*
CCc1cc(-c2nc(N)ncc2-c2ccc(Br)cc2)c(O)cc1OC	-5.9	19.0%	-14.5	-2.1	u	-3.9%
Cc1cccnc1NC(=O)COc1ccc2oc3c(c2c1)CCCC3	-23.5	u	28.0*	29.2*	-6.7%	u
COC(=O)c1sc(-c2ccc(Cl)cc2)cc1NC(=O)CSCC(=O)O	-11.7	15.9%	0.9	-2.3	18.8%	-3.4%
Cc1cc(F)ccc1Oc1cc(NN2CCCCC2)c([N+](=O)[O-])cc1[N+](=O)[O-]	-24.6	u	-7.4	-1.9	8.2%	17.0%
CC(C)[C@H](NC(=O)OC(C)(C)C)c1cc(C(=O)NCCO)c(N)s1	-3.6	x	x	x	x	x
COc1ccccc1OCC(O)Cn1nc(C)cc1C (configuration not stated)	16.4	u	103.7*	54.3*	8.0%	-3.0%
Cc1ccc(OC(=O)c2ccc(S(=O)(=O)N(C)C)cc2)c(-n2nc3ccccc3n2)c1	5.4	440.2%	80.7*	34.0*	-10.9%	284.9%
O=C(N/N=C/c1ccco1)c1ccccc1OCc1ccccc1Cl	u	-10.8%	-30.2	18.8*	u	8.6%
CCCCc1nn2c(=O)cc(COC(=O)c3cccc(OC)c3)nc2s1	-13.3	x	x	x	x	x

Assay outcomes: PubChem BioAssay, National Center for Advancing Translational Sciences (NCATS)
